# Test results: PubChem BioAssay AID504333 (National Center for Advancing Translational Sciences (NCATS), 2011)
# The campaign covered roughly 360,000 compounds. About 16,000 (4.4%) were called active. A call without a number means that no potency is given here. Roughly 9% stayed inconclusive and do not appear here. The call rests on the fitted dose curve; in most records, active means well fitted inhibition curve with a large enough effect; inconclusive means small, poorly fitted or top-dose-only effect; inactive means no such curve, though single readings can be large or run the other way. Many of the other results were omitted from the sample, so actives are more common in it than they were.
# Biological target: Bromodomain adjacent to zinc finger domain protein 2B (Homo sapiens) (UniProt Q9UIF8)
# Experiment: qHTS Assay for Inhibitors of BAZ2B; further: nearly all actives have a fitted effect of over 60% in size
# Details: AlphaScreen BAZ2B-H3K14Ac peptide displacement; series mostly up to 114 µM
# Summary of the method: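 Inhibition is scored as reduced AlphaScreen emission. The BAZ2B/b-H3(5-23)K14Ac complex (50 nM each) in PBS pH 7.4, 0.01% Tween-20 meets compound (up to 110 uM) for 30 min at RT before bead addition.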
# Potency means the concentration at half of the fitted maximal effect.
# Bromodomain adjacent to zinc finger domain protein 2B (Homo sapiens), sequence (Q9UIF8 whole entry, looked up, the tested form may be a part): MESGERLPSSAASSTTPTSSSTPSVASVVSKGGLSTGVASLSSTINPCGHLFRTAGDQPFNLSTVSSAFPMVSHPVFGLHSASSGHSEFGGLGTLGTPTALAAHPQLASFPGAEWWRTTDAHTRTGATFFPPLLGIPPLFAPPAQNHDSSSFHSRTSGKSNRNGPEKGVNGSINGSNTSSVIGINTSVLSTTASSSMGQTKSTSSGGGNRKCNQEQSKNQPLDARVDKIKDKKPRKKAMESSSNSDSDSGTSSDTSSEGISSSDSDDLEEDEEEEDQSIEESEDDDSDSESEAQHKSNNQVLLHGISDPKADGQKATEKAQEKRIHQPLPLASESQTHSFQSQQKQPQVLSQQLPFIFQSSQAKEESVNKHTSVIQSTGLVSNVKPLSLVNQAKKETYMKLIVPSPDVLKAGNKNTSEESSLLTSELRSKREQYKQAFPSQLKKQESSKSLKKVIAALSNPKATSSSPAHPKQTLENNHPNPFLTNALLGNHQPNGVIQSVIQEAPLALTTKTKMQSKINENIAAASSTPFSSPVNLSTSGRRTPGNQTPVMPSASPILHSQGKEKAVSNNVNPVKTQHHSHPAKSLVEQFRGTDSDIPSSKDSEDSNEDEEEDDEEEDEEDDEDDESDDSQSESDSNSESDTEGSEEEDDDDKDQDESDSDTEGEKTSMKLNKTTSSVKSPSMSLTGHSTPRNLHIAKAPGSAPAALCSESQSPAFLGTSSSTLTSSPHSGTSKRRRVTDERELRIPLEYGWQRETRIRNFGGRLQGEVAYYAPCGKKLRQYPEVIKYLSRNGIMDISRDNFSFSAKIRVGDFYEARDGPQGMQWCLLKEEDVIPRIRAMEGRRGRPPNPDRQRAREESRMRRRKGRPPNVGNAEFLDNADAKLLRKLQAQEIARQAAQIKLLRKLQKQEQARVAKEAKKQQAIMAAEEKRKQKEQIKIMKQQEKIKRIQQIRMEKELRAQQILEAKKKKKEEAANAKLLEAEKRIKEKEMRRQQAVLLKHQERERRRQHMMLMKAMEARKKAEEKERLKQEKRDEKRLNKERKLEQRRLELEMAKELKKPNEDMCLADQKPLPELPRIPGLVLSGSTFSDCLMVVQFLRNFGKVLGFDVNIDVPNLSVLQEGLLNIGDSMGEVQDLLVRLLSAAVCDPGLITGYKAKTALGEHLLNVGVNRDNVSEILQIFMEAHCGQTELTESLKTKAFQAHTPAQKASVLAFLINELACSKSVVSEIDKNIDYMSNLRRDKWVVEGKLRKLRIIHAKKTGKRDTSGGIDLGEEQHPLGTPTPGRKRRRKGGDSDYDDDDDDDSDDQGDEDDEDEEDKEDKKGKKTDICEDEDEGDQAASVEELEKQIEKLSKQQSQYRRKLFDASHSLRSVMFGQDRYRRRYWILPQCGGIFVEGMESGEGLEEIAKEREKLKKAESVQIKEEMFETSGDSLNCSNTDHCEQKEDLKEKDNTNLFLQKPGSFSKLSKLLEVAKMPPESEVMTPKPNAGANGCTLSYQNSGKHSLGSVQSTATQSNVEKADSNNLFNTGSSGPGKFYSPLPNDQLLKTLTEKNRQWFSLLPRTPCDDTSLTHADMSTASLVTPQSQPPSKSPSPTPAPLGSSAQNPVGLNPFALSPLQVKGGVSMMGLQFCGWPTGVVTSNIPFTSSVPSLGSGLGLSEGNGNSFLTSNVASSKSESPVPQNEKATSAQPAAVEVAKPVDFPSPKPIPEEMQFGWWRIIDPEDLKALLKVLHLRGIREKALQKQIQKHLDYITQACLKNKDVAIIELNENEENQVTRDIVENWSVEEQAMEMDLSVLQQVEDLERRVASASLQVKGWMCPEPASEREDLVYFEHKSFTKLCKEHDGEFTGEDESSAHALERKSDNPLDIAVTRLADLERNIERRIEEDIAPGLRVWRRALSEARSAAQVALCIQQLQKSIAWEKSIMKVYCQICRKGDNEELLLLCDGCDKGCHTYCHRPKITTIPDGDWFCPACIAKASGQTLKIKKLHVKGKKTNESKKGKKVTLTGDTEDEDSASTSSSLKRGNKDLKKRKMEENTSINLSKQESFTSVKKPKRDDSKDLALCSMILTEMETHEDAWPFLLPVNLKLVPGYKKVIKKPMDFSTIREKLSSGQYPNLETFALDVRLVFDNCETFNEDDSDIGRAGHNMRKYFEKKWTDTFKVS
row,Compound,Potency
1,Cc1sc2ncn(CC(=O)N3CCN(c4ccc(F)cc4)CC3)c(=O)c2c1S(=O)(=O)N1CCN(c2ncccn2)CC1,inactive
2,O=C(O)c1cccc(N=NN2CCCCCC2)c1,inactive
3,O=C(CCN1C(=O)/C(=C/c2cccs2)SC1=S)NNC(=O)c1cccc(O)c1,inactive
4,Cc1ccc(N(CC(=O)NCC(C)c2ccccc2)S(=O)(=O)N(C)C)cc1 (centres undefined),inactive
5,Cc1nc2ccccc2nc1N/N=C/c1ccc(O)cc1O,25.1 µM (active)
6,CCc1ccc(CNC(=O)C2CCN(c3nn4cc(-c5ccc(F)cc5)nc4s3)CC2)cc1,inactive
7,COc1ccccc1-c1cc(C(F)(F)F)nc(S(=O)(=O)CCCC(=O)Nc2ccc(F)cc2F)n1,inactive
8,Cc1ccc(C(=O)Nc2cc3c(cc2N2CCCC2)n(C)c(=O)c(=O)n3C)cc1,inactive
9,COc1ccccc1OCCNCC(O)COc1cccc2[nH]c3ccccc3c12 (centres undefined),39.8 µM (active)
10,CCc1cccc(NC(=O)Cn2nc(CC)n3c(cc4cc(C)ccc43)c2=O)c1,inactive
11,Cc1ccc(OCCCC(=O)Nc2ccc(S(=O)(=O)Nc3cc(C)nc(C)n3)cc2)cc1,inactive
12,C/C(=N\NC(=O)Cc1ccc(Cl)cc1)c1ccccn1,44.7 µM (active)
13,CCOC(=O)c1c(NC(=O)/C(C#N)=C/c2ccccc2)sc2c1CCC2,inactive
14,Cc1ccc(Cl)cc1NC(=O)CCC(=O)N1CC(C)Sc2ccccc21 (centres undefined),inactive
15,Fc1ccccc1OCCCCn1cncn1,inactive
16,CCn1cc(NC(=O)Nc2ccc(OC)c(OC)c2)c(C(N)=O)n1,inactive
17,Cc1noc2ncnc(NCc3ccccc3Cl)c12,inactive
18,CCOc1ccc(C(NC(=O)c2cc(OC)c(OC)c(OC)c2)c2cc(Cl)c3cccnc3c2O)cc1 (centres undefined),inactive
19,CCCn1c2ccccc2c2cnn(CC(=O)NCCCOC(C)C)c(=O)c21,inactive
20,CCn1cc2nc(SCc3ccccc3Cl)n(CCc3ccccc3)c(=O)c2n1,inactive
21,COc1ccc(-c2cc(-c3nc(-c4cc(OC)c(OC)c(OC)c4)no3)[nH]n2)c(OC)c1,inactive
22,C=C(C)CNC(=S)N/N=C/c1ccccc1OCC(=O)O,inactive
23,COc1ccc2oc(=O)cc(CN3CCOCC3)c2c1,inactive
24,CN(C)[C@@H]1C(=O)C(C(N)=O)=C(O)[C@@]2(O)C(=O)C3=C(O)c4c(O)ccc(Cl)c4[C@@H](O)[C@H]3C[C@@H]12,10 µM (active)
25,CCCn1c(=N)c(C(=O)NCc2ccccc2)cc2c(=O)n3cccc(C)c3nc21,inactive
26,Cc1ccccc1Nc1nc(N)nc(CSc2ccccc2)n1,inactive
27,COc1ccc(Cl)cc1NC(=O)CCS(=O)(=O)c1ccc(Br)cc1,8.91 µM (active)
28,COc1ccc2oc(-c3ccc(C)c(NC(=O)c4sc5ccccc5c4Cl)c3)nc2c1,inactive
29,CCOC(=O)Nc1ccc2c(c1)N(C(=O)CCCl)c1ccccc1[S@]2=O,inactive
